Measurements as given in PubChem BioAssay (EPA / NIEHS).
The source made the active and inactive calls. Rule for the calls: active = hit-call score of the fitted dose curve at least 0.9, where 1 is the maximum; inactive = score below 0.9.

Columns and labels:
[1] = read-out: Matrix Metallopeptidase 9 (MMP9), MMP9 (gene 4318); test: BSK_KF3CT_MMP9: BioMAP Diversity Plus: KF3CT Assay for Matrix Metallopeptidase 9 (MMP9) Biomarker Activity (AID 2283074); conditions: primary human keratinocytes with fibroblasts; actives raise or lower the signal
Method in brief: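 ELISA read-out of MMP-9 at 24 h post-dosing in a co-culture of human skin keratinocytes and foreskin fibroblasts. Gain or loss of signal was fitted in both directions against DMSO.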

[2] = read-out: urokinase plasminogen activator (uPA), PLAU (gene 5328); test: BSK_KF3CT_uPA: BioMAP Diversity Plus: KF3CT Assay for urokinase plasminogen activator (uPA) Biomarker Activity (AID 2283075); conditions: primary human keratinocytes with fibroblasts; actives raise or lower the signal
Method in brief: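 Skin co-culture (keratinocytes + foreskin fibroblasts), human primary; 24 h post-dose; uPA by ELISA; gain/loss fit vs DMSO baseline.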

CD40, CD40 (gene 958) = test: BSK_LPS_CD40: BioMAP Diversity Plus: LPS Assay for CD40 Biomarker Activity (AID 2283076); conditions: primary human HUVEC with PBMC; actives raise or lower the signal
Method in brief: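 Using a multiplexed primary human co-culture (umbilical vein endothelium plus PBMC), CD40 was read by ELISA 24 h after dosing, with cytotoxicity tracked by sulforhodamine B staining of parallel cultures and activity fitted bidirectionally versus DMSO.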

[3] = read-out: E-selectin (Homo sapiens) (UniProt P16581); test: BSK_LPS_Eselectin: BioMAP Diversity Plus: LPS Assay for Eselectin Biomarker Activity (AID 2283077); conditions: primary human HUVEC with PBMC; actives raise or lower the signal
Method in brief: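 Dose chemical onto LPS-driven HUVEC/PBMC co-culture; after 24 h, run ELISA for E-selectin; fit up- and down-going responses relative to DMSO control.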

[4] = read-out: Interleukin-8 (IL8), CXCL8 (gene 3576); test: BSK_LPS_IL8: BioMAP Diversity Plus: LPS Assay for Interleukin-8 (IL8) Biomarker Activity (AID 2283078); conditions: primary human HUVEC with PBMC; actives raise or lower the signal
Method in brief: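 In this LPS system, chemical-treated human umbilical vein endothelium/PBMC co-cultures were harvested at 24 h for IL-8 ELISA.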

[5] = BSK_LPS_SRB: Viability Assessment in the BioMAP Diversity Plus: LPS Assay (AID 2283079); conditions: primary human HUVEC with PBMC;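 note: total protein by sulforhodamine B absorbance as a cytotoxicity measure; measured one day after compound addition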
Method in brief: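 Cytotoxicity endpoint in human endothelial–PBMC co-culture: 24 h exposure, then SRB (0.1%) staining, 560 nm read.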

[6] = read-out: Interleukin-1 alpha (IL1a), IL1A (gene 3552); test: BSK_LPS_IL1a: BioMAP Diversity Plus: LPS Assay for Interleukin-1 alpha (IL1a) Biomarker Activity (AID 2283080); conditions: primary human HUVEC with PBMC; actives raise or lower the signal
Method in brief: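 Primary human HUVEC and PBMC co-culture stimulated with LPS is dosed and harvested at 24 h. Both increases and decreases in ELISA-measured IL-1a are scored relative to DMSO.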

[7] = read-out: Monocyte Chemoattractant Protein-1 (MCP1), CCL2 (gene 6347); test: BSK_LPS_MCP1: BioMAP Diversity Plus: LPS Assay for Monocyte Chemoattractant Protein-1 (MCP1) Biomarker Activity (AID 2283081); conditions: primary human HUVEC with PBMC; actives raise or lower the signal
Method in brief: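 Values derive from bidirectional fitting against DMSO of ELISA-measured MCP-1 in a human primary endothelial and mononuclear cell co-culture, 24 h after chemical addition under LPS activation.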

[8] = BSK_LPS_PGE2: BioMAP Diversity Plus: LPS Assay for Prostaglandin E2 (PGE2) Biomarker Activity (AID 2283082); conditions: primary human HUVEC with PBMC; actives raise or lower the signal;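 for AC50: secreted prostaglandin E2 measured by ELISA in LPS-stimulated co-culture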
Method in brief: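 Primary human endothelial cells and blood mononuclear cells, co-cultured with LPS, receive test chemical; PGE2 ELISA follows at 24 h, with SRB-stained parallel cultures flagging cytotoxicity.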

[9] = read-out: C-C motif chemokine 2 (Homo sapiens) (UniProt P13500); test: BSK_KF3CT_MCP1: BioMAP Diversity Plus: KF3CT Assay for Monocyte Chemoattractant Protein 1 (MCP1/CCL2) Biomarker Activity (AID 2283073); conditions: primary human keratinocytes with fibroblasts; actives raise or lower the signal
Method in brief: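 Biomarker MCP-1 is measured by ELISA in primary human keratinocytes co-cultured with foreskin fibroblasts, 24 h after chemical treatment; DMSO serves as the negative control and activity baseline.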

Measured: AC50

Sequence of E-selectin (Homo sapiens) (P16581 whole entry, looked up): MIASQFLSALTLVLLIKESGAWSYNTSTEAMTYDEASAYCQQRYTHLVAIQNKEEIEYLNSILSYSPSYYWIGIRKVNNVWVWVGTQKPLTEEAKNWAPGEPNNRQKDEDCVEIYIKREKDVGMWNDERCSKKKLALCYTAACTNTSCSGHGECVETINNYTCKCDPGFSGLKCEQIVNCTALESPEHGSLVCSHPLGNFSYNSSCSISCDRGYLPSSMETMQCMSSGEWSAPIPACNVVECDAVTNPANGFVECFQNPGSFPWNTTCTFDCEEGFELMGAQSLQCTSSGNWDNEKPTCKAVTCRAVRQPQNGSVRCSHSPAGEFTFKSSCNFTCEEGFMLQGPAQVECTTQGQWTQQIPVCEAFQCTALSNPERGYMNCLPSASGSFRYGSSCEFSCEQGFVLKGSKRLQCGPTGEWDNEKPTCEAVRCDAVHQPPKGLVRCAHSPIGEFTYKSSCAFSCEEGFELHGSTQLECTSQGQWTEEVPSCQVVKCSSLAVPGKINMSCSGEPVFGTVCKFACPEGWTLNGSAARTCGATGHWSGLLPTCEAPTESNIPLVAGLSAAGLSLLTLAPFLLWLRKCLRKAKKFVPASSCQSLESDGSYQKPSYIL

CC(C)CC(C)(O)C#CC(C)(O)CC(C)C (centres undefined)
not listed: [9]
inactive: all other assays above

Oc1ccc2c(c1)-c1ccccc1C2
active: CD40, CD40 (gene 958) 20 µM | [5] 20 µM | [8] 13.2 µM
inactive: all other assays above

Cc1ccc(N)cc1O
active: [8] 4.87 µM
inactive: all other assays above
